From the supplement of paper PMC6522484 come the findings set out here.

Counter-ions that a name gives are not always drawn. ± gives the standard deviation of the averaged measurements.

Experiment [1] has as its system DLD1. Nature of the experiment: cell viability (CellTiter-Glo) relative to plate median (fraction of plate median); higher = more viable cells. Particulars: 10 µM, treatment time 24 h. The essentials: (§1)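 Kinase inhibitor library compounds were added at a final 10 µM for 24 h to colorectal cancer cells in 384-well plates, 24 h after seeding. The cells stably expressed lentiviral TCF/Wnt firefly luciferase reporters. Firefly luciferase and CellTiterGlo luminescence came from parallel plates, and each well was normalised to its plate median (webcellHTS2, additive, untransformed), averaged over two independent replicates.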
(In general: Cellular ATP, detected with luciferase, serves as a proxy for viable cell number.)

In experiment [2] the test system is HCT116. The description is as above. The note with it: 10 µM; treatment time 24 h; reporter: TCF4/Wnt. Summed up:
as §1

Experiment [3] relates to SW480. The experiment is described as above. Particulars: 10 µM; treatment time 24 h; reporter: 7TFP. The essentials: as §1
In experiment [4] the test system is DLD1. Nature of the experiment: TCF/Wnt firefly luciferase reporter signal relative to plate median (fraction of plate median); higher = higher Wnt reporter signal. Particulars: 10 µM, treatment time 24 h. The essentials:
as §1

Experiment [5] deals with HCT116. The description is as above. Particulars: 10 µM; treatment time 24 h; reporter: TCF4/Wnt. Summed up:
as §1

For experiment [6], the system named is SW480. The description is as above. Particulars: 10 µM; treatment time 24 h; reporter: 7TFP. The essentials: as §1

Regarding `Cn1cc(-c2ccc3nnc(C(F)(F)c4ccc5ncccc5c4)n3n2)cn1`, the cell viability came out at 1.14 ± 0.13 in the experiment on DLD1 [1] (reporter: 7TFP), 0.972 ± 0.11 in the experiment on DLD1 [1] (reporter: TCF4/Wnt), 1.16 ± 0.05 in the experiment on HCT116 [2] and 0.846 ± 0.059 in the experiment on SW480 [3]. Besides, the “TCF/Wnt firefly luciferase reporter signal” value in the experiment with DLD1 [4] (reporter: 7TFP) is 1.35 ± 0.05; in the experiment on DLD1 [4] (reporter: TCF4/Wnt) it was 1.4 ± 0.32; in the experiment on HCT116 [5], 1.25 ± 0.43; in the experiment with SW480 [6], 1.06 ± 0.064.

`C#Cc1cccc(Nc2ncnc3cc(OCCOC)c(OCCOC)cc23)c1` [Erlotinib HCl]: the cell viability with DLD1 [1] (reporter: 7TFP) turned out to be 1.035 ± 0.0071; in the experiment with DLD1 [1] (reporter: TCF4/Wnt), 0.934 ± 0.034; in the experiment on HCT116 [2] it was 1.14 ± 0.078; with SW480 [3] it was 1 ± 0.013. The “TCF/Wnt firefly luciferase reporter signal” value was determined as 0.888 ± 0.023 in the experiment with DLD1 [4] (reporter: 7TFP), 0.73 ± 0.0057 with DLD1 [4] (reporter: TCF4/Wnt), 0.729 ± 0.4 in the experiment on HCT116 [5] and 0.868 ± 0.3 with SW480 [6].

As to `COc1cccc(-c2cc(=O)c3ccccc3o2)c1N`, the cell viability in the experiment on DLD1 [1] (reporter: 7TFP) came to 1.24 ± 0.085; in the experiment on DLD1 [1] (reporter: TCF4/Wnt), 1.025 ± 0.0071; with HCT116 [2], 1.19 ± 0.071; with SW480 [3] it was 1 ± 0.023. Further, the “TCF/Wnt firefly luciferase reporter signal” value worked out at 1.71 ± 0.2 with DLD1 [4] (reporter: 7TFP), 1.62 ± 0.53 in the experiment on DLD1 [4] (reporter: TCF4/Wnt), 1.25 ± 1 with HCT116 [5] and 1.27 ± 0.65 in the experiment on SW480 [6].

`Nc1nc(Nc2ccc(S(N)(=O)=O)cc2)nn1C(=O)c1c(F)cccc1F`: the cell viability in the experiment on DLD1 [1] (reporter: 7TFP) amounted to 1.01 ± 0.14; in the experiment on DLD1 [1] (reporter: TCF4/Wnt) it was 1.05 ± 0.076; in the experiment on HCT116 [2], 0.71 ± 0.11; with SW480 [3], 1.24 ± 0.071. The “TCF/Wnt firefly luciferase reporter signal” value was 0.811 ± 0.057 with DLD1 [4] (reporter: 7TFP), 1.59 ± 0.69 in the experiment on DLD1 [4] (reporter: TCF4/Wnt), 0.284 ± 0.018 in the experiment with HCT116 [5] and 1.09 ± 0.13 in the experiment with SW480 [6].

Consider `N#C/C(=C\c1ccc(O)c(O)c1)C(=O)NCc1ccccc1`, for which the cell viability amounted to 0.874 ± 0.063 in the experiment on DLD1 [1] (reporter: 7TFP), 0.946 ± 0.031 with DLD1 [1] (reporter: TCF4/Wnt), 1.08 ± 0.028 in the experiment with HCT116 [2] and 0.94 ± 0.032 with SW480 [3]. The “TCF/Wnt firefly luciferase reporter signal” value in the experiment on DLD1 [4] (reporter: 7TFP) is 0.656 ± 0.15; in the experiment on DLD1 [4] (reporter: TCF4/Wnt) it was 1.2 ± 0.13; in the experiment on HCT116 [5] it was 1.1 ± 0.021; with SW480 [6] it was 0.834 ± 0.016.

`c1ccc2c(-c3cnn4cc(-c5ccc(N6CCNCC6)cc5)cnc34)ccnc2c1`: the cell viability with DLD1 [1] (reporter: 7TFP) came out at 0.666 ± 0.25; in the experiment on DLD1 [1] (reporter: TCF4/Wnt), 0.874 ± 0.093; in the experiment on HCT116 [2] it was 0.62 ± 0.14; in the experiment with SW480 [3] it was 0.8895 ± 0.0064. For the same compound, the “TCF/Wnt firefly luciferase reporter signal” value is 1.02 ± 0.014 with DLD1 [4] (reporter: 7TFP), 1.08 ± 0.18 in the experiment on DLD1 [4] (reporter: TCF4/Wnt), 0.634 ± 0.3 in the experiment with HCT116 [5] and 1.35 ± 0.11 with SW480 [6].

For `CC(C)(C)c1cnc(CSc2cnc(NC(=O)C3CCNCC3)s2)o1`, the cell viability amounted to 1.09 ± 0.12 with DLD1 [1] (reporter: 7TFP), 1.06 ± 0.23 with DLD1 [1] (reporter: TCF4/Wnt), 0.786 ± 0.17 in the experiment with HCT116 [2] and 1.3 ± 0.099 in the experiment on SW480 [3]. Moreover, the “TCF/Wnt firefly luciferase reporter signal” value worked out at 0.462 ± 0.047 in the experiment with DLD1 [4] (reporter: 7TFP), 1.06 ± 0.92 in the experiment with DLD1 [4] (reporter: TCF4/Wnt), 0.228 ± 0.0071 with HCT116 [5] and 0.84 ± 0.025 in the experiment with SW480 [6].

Take `COc1cc(Nc2ncc(F)c(Nc3ccc4c(n3)N(COP(=O)(O)O)C(=O)C(C)(C)O4)n2)cc(OC)c1OC` [R788 (Fostamatinib)]: the cell viability with DLD1 [1] (reporter: 7TFP) was 0.89 ± 0.13; with DLD1 [1] (reporter: TCF4/Wnt) it was 0.959 ± 0.046; in the experiment on HCT116 [2] it was 0.888 ± 0.086; in the experiment with SW480 [3], 0.923 ± 0.037. In addition, the “TCF/Wnt firefly luciferase reporter signal” value in the experiment with DLD1 [4] (reporter: 7TFP) is 0.781 ± 0.21; in the experiment with DLD1 [4] (reporter: TCF4/Wnt) it was 0.831 ± 0.079; with HCT116 [5] it was 2.88 ± 0.22; in the experiment with SW480 [6], 0.879 ± 0.079.

Consider `COc1cc2/c(=N/c3ccc(Br)cc3F)nc[nH]c2cc1OCC1CCN(C)CC1` [Vandetanib (Zactima)], for which the cell viability was determined as 0.921 ± 0.18 in the experiment with DLD1 [1] (reporter: 7TFP), 1.08 ± 0.057 in the experiment with DLD1 [1] (reporter: TCF4/Wnt), 1.14 ± 0.085 in the experiment on HCT116 [2] and 1.2 ± 0.035 in the experiment on SW480 [3]. Besides, the “TCF/Wnt firefly luciferase reporter signal” value in the experiment with DLD1 [4] (reporter: 7TFP) amounted to 0.9625 ± 0.0035; in the experiment with DLD1 [4] (reporter: TCF4/Wnt), 0.773 ± 0.093; in the experiment on HCT116 [5], 0.916 ± 0.081; in the experiment with SW480 [6], 1.2 ± 0.092.
